Data on 10 compounds can be found in PubChem BioAssay (NCI).

This is part of a sample that, as a whole, favours compounds with a hit. Of some 83,000 tested, about 20% had one in any assay.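 Compound tested at a single concentration for 48 hours in 96-well plates; a percent growth value below 10 was scored as active.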 Unmarked numbers belong to inactive results. Calls of active or inactive are those of the source.

What all share (experiment): NCI-60 one-dose screen, 48 h (100 = growth as untreated, 0 = no growth, -100 = all killed)
One assay concerns SK-MEL-2 melanoma. The conditions noted are these: 10 µM unless noted.
A further assay relates to SN12C renal. To be noted: 10 µM unless noted.
The test system of a further assay is UO-31 renal. The conditions noted are these: 10 µM unless noted.
For another assay, the system named is TK-10 renal. The conditions noted are these: 10 µM unless noted.
Another assay deals with ACHN renal. To be noted: 10 µM unless noted.
Another assay concerns CAKI-1 renal. The conditions noted are these: 10 µM unless noted.
Another assay concerns A498 renal. The conditions noted are these: 10 µM unless noted.
A further assay relates to CCRF-CEM leukemia. The conditions noted are these: 10 µM unless noted.
The subject of another assay is MOLT-4 leukemia. To be noted: 10 µM unless noted.
The test system of a further assay is SR leukemia. To be noted: 10 µM unless noted.
In another assay the test system is RPMI-8226 leukemia. To be noted: 10 µM.
The subject of another assay is OVCAR-8 ovarian. The conditions noted are these: 10 µM unless noted.
The test system of another assay is OVCAR-4 ovarian. To be noted: 10 µM unless noted.
In the next assay the test system is SK-OV-3 ovarian. To be noted: 10 µM.
The next assay relates to IGROV1 ovarian. To be noted: 10 µM unless noted.
A further assay deals with OVCAR-3 ovarian. To be noted: 10 µM unless noted.
A further assay deals with HS 578T breast. To be noted: 10 µM unless noted.
For another assay, the system named is NCI/ADR-RES ovarian. To be noted: 10 µM unless noted.
The next assay relates to OVCAR-5 ovarian. To be noted: 10 µM unless noted.

On to `COc1ccc(-c2nc(Nc3ccc(F)cc3)nc(Nc3ccc4c(c3)nc(C)n4Cc3ccccc3)n2)cc1`, for which the growth in the assay with SK-MEL-2 melanoma was 48.2%; in the assay on SN12C renal it was 48.4%; in the assay with UO-31 renal it was 29.3%; in the assay with TK-10 renal, 74.9%; in the assay with ACHN renal it was 37.1%; in the assay with CAKI-1 renal, 83.2%. The growth with A498 renal is 72.7%; in the assay on CCRF-CEM leukemia, -6.22% (active); with MOLT-4 leukemia, -9.61% (active); in the assay on SR leukemia, -20.4% (active); with RPMI-8226 leukemia, -17.7% (active); in the assay with OVCAR-8 ovarian it was 17.9%. For the same compound, the growth with OVCAR-4 ovarian is 42.6%; in the assay with SK-OV-3 ovarian, 76.8%; with IGROV1 ovarian it was 36.4%; with OVCAR-3 ovarian it was 50.5%; in the assay with HS 578T breast it was 54.5%; with NCI/ADR-RES ovarian it was 26.6%.

As to `CCCCCCCCCCCCCCNc1nc(CO)ncc1-c1ccc(C(F)(F)F)cc1`, the growth with SK-MEL-2 melanoma was 94.6%; in the assay with SN12C renal, 102%; in the assay with UO-31 renal it was 79.1%; in the assay on TK-10 renal, 98.9%; in the assay with ACHN renal, 102%; in the assay with CAKI-1 renal it was 93.8%. The growth is 86.4% in the assay with A498 renal; 93.6% in the assay with CCRF-CEM leukemia; 99.6% in the assay with MOLT-4 leukemia; 93.9% in the assay with RPMI-8226 leukemia; 99.5% in the assay on OVCAR-8 ovarian; 103% in the assay with OVCAR-5 ovarian. Further, the growth was 112% with OVCAR-4 ovarian; 91.7% in the assay on SK-OV-3 ovarian; 104% in the assay on IGROV1 ovarian; 103% in the assay on OVCAR-3 ovarian; 93.2% with HS 578T breast; 100% in the assay on NCI/ADR-RES ovarian.

With `O=C(Nc1ccc(Cl)c(Cl)c1)NC(CO)(CO)CO`, the growth was 100% in the assay on SK-MEL-2 melanoma; 102% in the assay on SN12C renal; 73.9% with UO-31 renal; 113% in the assay with TK-10 renal; 97.7% with ACHN renal; 91% with CAKI-1 renal. The growth in the assay on A498 renal was 83.8%; in the assay with CCRF-CEM leukemia, 93.3%; in the assay with MOLT-4 leukemia, 98.3%; in the assay on SR leukemia, 101%; in the assay on RPMI-8226 leukemia, 96.7%; in the assay on OVCAR-8 ovarian, 96.8%. Besides, the growth is 94.7% in the assay with OVCAR-5 ovarian; 110% in the assay on OVCAR-4 ovarian; 95.5% with SK-OV-3 ovarian; 100% with IGROV1 ovarian; 104% in the assay with OVCAR-3 ovarian; 96% in the assay on HS 578T breast. Moreover, the growth in the assay with NCI/ADR-RES ovarian is 100%.

On to `COC(=O)CCC(=O)c1ccccc1`, for which the growth with SK-MEL-2 melanoma was 110%; with SN12C renal it was 103%; in the assay with UO-31 renal it was 118%; in the assay on TK-10 renal it was 118%; in the assay with ACHN renal it was 106%; in the assay with CAKI-1 renal, 96.8%. In addition, the growth in the assay with A498 renal is 112%; in the assay with CCRF-CEM leukemia it was 101%; in the assay on MOLT-4 leukemia, 101%; in the assay with SR leukemia, 90.9%; with RPMI-8226 leukemia, 98.6%; with OVCAR-8 ovarian, 102%. Also, the growth in the assay with OVCAR-5 ovarian was 98.4%; in the assay on OVCAR-4 ovarian, 112%; with SK-OV-3 ovarian, 119%; with OVCAR-3 ovarian, 111%; in the assay on HS 578T breast, 123%.

In the case of `COc1ccc(Cn2c(Br)c3c(c2-c2cc(OC)c(OC)c(OC)c2)CCc2sc(N)nc2-3)cc1`, the growth was 50.3% with SK-MEL-2 melanoma; 31.9% in the assay with SN12C renal; 35.2% with UO-31 renal; 46.2% in the assay with TK-10 renal; 42.1% with ACHN renal; 44.7% with CAKI-1 renal. Also, the growth was -15.8% (active) in the assay with A498 renal; 3.52% (active) in the assay with CCRF-CEM leukemia; 8.47% (active) with MOLT-4 leukemia; 4.41% (active) with SR leukemia; 21.2% in the assay on RPMI-8226 leukemia; 12.3% in the assay on OVCAR-8 ovarian. The growth is 37.1% in the assay with OVCAR-5 ovarian; 3.83% (active) with SK-OV-3 ovarian; 36.7% in the assay on IGROV1 ovarian; -25.5% (active) in the assay with OVCAR-3 ovarian; 8.13% (active) in the assay with HS 578T breast.

With `C=C(C)CCCC(C)CC#N` (configuration not stated), the growth with SK-MEL-2 melanoma is 97.4%; in the assay with SN12C renal, 103%; in the assay on UO-31 renal, 83.6%; in the assay with TK-10 renal, 99%; in the assay with ACHN renal it was 103%; in the assay with CAKI-1 renal it was 98.5%. Further, the growth with A498 renal was 103%; with MOLT-4 leukemia it was 101%; in the assay on SR leukemia, 90.8%; with RPMI-8226 leukemia, 102%; in the assay on OVCAR-8 ovarian it was 106%; in the assay with OVCAR-5 ovarian, 103%. Besides, the growth in the assay with OVCAR-4 ovarian was 105%; in the assay with SK-OV-3 ovarian, 103%; in the assay with IGROV1 ovarian, 107%; with OVCAR-3 ovarian, 99.8%; in the assay with HS 578T breast it was 110%; with NCI/ADR-RES ovarian, 107%.

On to `COc1ccc(/C=N/NC(=O)c2cnn3c2NC(c2ccccc2)C3)cc1OC1CCCC1` (configuration not stated), for which the growth in the assay with SK-MEL-2 melanoma was 107%; with SN12C renal it was 90.7%; in the assay with UO-31 renal, 80.1%; in the assay with TK-10 renal, 109%; with ACHN renal, 95.3%; in the assay on CAKI-1 renal, 77.8%. For the same compound, the growth is 90.7% in the assay with CCRF-CEM leukemia; 69.1% in the assay on MOLT-4 leukemia; 47.2% with SR leukemia; 79% with RPMI-8226 leukemia; 85% in the assay on OVCAR-8 ovarian; 101% in the assay on OVCAR-5 ovarian. In addition, the growth in the assay with OVCAR-4 ovarian was 76.5%; with IGROV1 ovarian, 101%; in the assay with OVCAR-3 ovarian, 106%; with HS 578T breast it was 88%; in the assay with NCI/ADR-RES ovarian it was 92.7%.

For `COc1ccc(-c2nc3sc(C)nn3c2-c2nc3cc(C)c(C)cc3[nH]2)cc1`, the growth in the assay with SK-MEL-2 melanoma was 104%; with SN12C renal, 87.5%; in the assay on UO-31 renal, 85.9%; in the assay on TK-10 renal, 118%; with ACHN renal it was 89.7%; with CAKI-1 renal, 89.8%. In addition, the growth is 85.9% in the assay on CCRF-CEM leukemia; 76.6% in the assay on SR leukemia; 83.3% in the assay on RPMI-8226 leukemia; 89.6% in the assay on OVCAR-8 ovarian; 103% in the assay with OVCAR-5 ovarian; 94.1% with OVCAR-4 ovarian. Besides, the growth in the assay with SK-OV-3 ovarian is 99.5%; with IGROV1 ovarian it was 98.4%; in the assay with OVCAR-3 ovarian, 104%.

Turning to `COc1ccc(/C=C/C(=O)N2CCC(O)CC2)cc1OC1CCCC1`, the growth with SK-MEL-2 melanoma was 107%; in the assay on SN12C renal, 95%; in the assay with UO-31 renal, 87.8%; in the assay on TK-10 renal, 102%; in the assay with ACHN renal, 102%; in the assay on CAKI-1 renal, 93.1%. Further, the growth with CCRF-CEM leukemia was 119%; in the assay with MOLT-4 leukemia, 97.6%; with SR leukemia, 108%; with RPMI-8226 leukemia, 107%; in the assay with OVCAR-8 ovarian it was 96.5%; in the assay with OVCAR-5 ovarian it was 104%. Also, the growth is 101% in the assay on OVCAR-4 ovarian; 104% with IGROV1 ovarian; 111% in the assay on OVCAR-3 ovarian; 96.1% in the assay with HS 578T breast; 106% in the assay on NCI/ADR-RES ovarian.

As to `O=S(=O)(Nc1ccccc1Cl)c1ccc(-c2cnc(C3CC3)o2)cc1`, the growth in the assay on SK-MEL-2 melanoma was 39%; in the assay on SN12C renal it was 48.3%; in the assay with UO-31 renal, 49.8%; in the assay on TK-10 renal, 61.9%; in the assay on ACHN renal, 49.8%; with CAKI-1 renal it was 38.1%. Also, the growth in the assay on CCRF-CEM leukemia is 17.4%; with MOLT-4 leukemia it was 40.9%; with SR leukemia, 41.5%; in the assay on RPMI-8226 leukemia, 27.9%; in the assay on OVCAR-8 ovarian it was 33.8%; in the assay on OVCAR-5 ovarian, 38.3%. Besides, the growth with OVCAR-4 ovarian is 50%; in the assay with IGROV1 ovarian it was 33.1%; in the assay on OVCAR-3 ovarian, -32.1% (active); in the assay with NCI/ADR-RES ovarian it was 8.53% (active).
